Of roughly 8,800 targets only a part is listed; those with a hit were picked by preference. About 0.5% of all pairs of compound and target were hits.
How the values were obtained:
Experiment in all cases: log2 fold change, soluble protein after heating vs DMSO (PISA); higher = thermal stabilisation; K562 lysate, 10 uM; active = over 0.2 and 3.5 SD of the protein, either way, in both replicates (recomputed)
nilotinib = compound: Cc1cn(-c2cc(NC(=O)c3ccc(C)c(Nc4nccc(-c5cccnc5)n4)c3)cc(C(F)(F)F)c2)cn1 [nilotinib]
Summary of the method: (§1)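 To prepare the extract, K562 pellets were dounce-homogenised in PBS pH 7.4 with 1 mM MgCl2, giving crude material at 1 mg/mL protein. This was treated with 10 μM compound for 30 min, then heated in aliquots for 3 min over 48°C-58°C before pooling and addition of NP-40 to 0.5% at 4°C. Centrifugation at 21,000xg for 90 min left soluble protein in the supernatant, which TMTpro 16plex LC-MS/MS quantified with equalised channel sums. Results are log-two fold changes in thermal stability compared with solvent controls, from duplicates.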

[1] = compound: Cc1nc(Nc2n[nH]c3c2CN(C(=O)N[C@H](CN(C)C)c2ccccc2)C3(C)C)c2sccc2n1
Summary of the method: as §1

dasatinib = compound: Cc1nc(Nc2ncc(C(=O)Nc3c(C)cccc3Cl)s2)cc(N2CCN(CCO)CC2)n1 [dasatinib]
Summary of the method: as §1

[2] = compound: Cc1ncc(-c2ccnc(Nc3ccc(S(C)(=O)=O)cc3)n2)n1C(C)C
Summary of the method: as §1

[3] = compound: Cn1cc(-c2ccc3c(c2)CCN3C(=O)Cc2cccc(C(F)(F)F)c2)c2c(N)ncnc21
Summary of the method: as §1

quisinostat = compound: Cn1cc(CNCC2CCN(c3ncc(C(=O)NO)cn3)CC2)c2ccccc21 [quisinostat]
Summary of the method: as §1

tipifarnib = compound: Cn1cncc1[C@@](N)(c1ccc(Cl)cc1)c1ccc2c(c1)c(-c1cccc(Cl)c1)cc(=O)n2C [tipifarnib]
Summary of the method: as §1

[4] = compound: NC(=O)Nc1cc(-c2cccc(F)c2)sc1C(=O)N[C@H]1CCCNC1
Summary of the method: as §1

[5] = compound: NC(=O)c1cnc(N[C@@H]2CCCC[C@@H]2N)nc1Nc1cccc(-n2nccn2)c1
Summary of the method: as §1

[6] = compound: NC1(c2ccc(-c3nc4ccn5c(=O)[nH]nc5c4cc3-c3ccccc3)cc2)CCC1
Summary of the method: as §1

Measured: log2 fold change

PFN1 (UniProt P07737)
inactive: nilotinib -0.002 | [1] 0.002 | dasatinib 0.022 | [2] -0.008 | [3] -0.006 | quisinostat 0.008 | tipifarnib 0.03 | [4] -0.018 | [5] -0.018 | [6] 0.014

PDE4DIP isoform 4 (UniProt Q5VU43)
inactive: nilotinib -0.026 | [1] 0.004 | dasatinib 0.007 | [2] -0.015 | [3] -0.029 | quisinostat -0.083 | tipifarnib -0.032 | [4] -0.018 | [5] -0.034 | [6] -0.011

PRKD2 isoform 3 (UniProt Q9BZL6)
inactive: nilotinib 0.079 | [1] -0.229 | dasatinib 0.028 | [2] -0.054 | [3] 0.04 | quisinostat -0.046 | tipifarnib 0.069 | [4] -0.115 | [5] 0.06 | [6] -0.01

PPFIA2 (UniProt O75334)
Sequence of UniProt O75334 (O75334 whole entry, looked up): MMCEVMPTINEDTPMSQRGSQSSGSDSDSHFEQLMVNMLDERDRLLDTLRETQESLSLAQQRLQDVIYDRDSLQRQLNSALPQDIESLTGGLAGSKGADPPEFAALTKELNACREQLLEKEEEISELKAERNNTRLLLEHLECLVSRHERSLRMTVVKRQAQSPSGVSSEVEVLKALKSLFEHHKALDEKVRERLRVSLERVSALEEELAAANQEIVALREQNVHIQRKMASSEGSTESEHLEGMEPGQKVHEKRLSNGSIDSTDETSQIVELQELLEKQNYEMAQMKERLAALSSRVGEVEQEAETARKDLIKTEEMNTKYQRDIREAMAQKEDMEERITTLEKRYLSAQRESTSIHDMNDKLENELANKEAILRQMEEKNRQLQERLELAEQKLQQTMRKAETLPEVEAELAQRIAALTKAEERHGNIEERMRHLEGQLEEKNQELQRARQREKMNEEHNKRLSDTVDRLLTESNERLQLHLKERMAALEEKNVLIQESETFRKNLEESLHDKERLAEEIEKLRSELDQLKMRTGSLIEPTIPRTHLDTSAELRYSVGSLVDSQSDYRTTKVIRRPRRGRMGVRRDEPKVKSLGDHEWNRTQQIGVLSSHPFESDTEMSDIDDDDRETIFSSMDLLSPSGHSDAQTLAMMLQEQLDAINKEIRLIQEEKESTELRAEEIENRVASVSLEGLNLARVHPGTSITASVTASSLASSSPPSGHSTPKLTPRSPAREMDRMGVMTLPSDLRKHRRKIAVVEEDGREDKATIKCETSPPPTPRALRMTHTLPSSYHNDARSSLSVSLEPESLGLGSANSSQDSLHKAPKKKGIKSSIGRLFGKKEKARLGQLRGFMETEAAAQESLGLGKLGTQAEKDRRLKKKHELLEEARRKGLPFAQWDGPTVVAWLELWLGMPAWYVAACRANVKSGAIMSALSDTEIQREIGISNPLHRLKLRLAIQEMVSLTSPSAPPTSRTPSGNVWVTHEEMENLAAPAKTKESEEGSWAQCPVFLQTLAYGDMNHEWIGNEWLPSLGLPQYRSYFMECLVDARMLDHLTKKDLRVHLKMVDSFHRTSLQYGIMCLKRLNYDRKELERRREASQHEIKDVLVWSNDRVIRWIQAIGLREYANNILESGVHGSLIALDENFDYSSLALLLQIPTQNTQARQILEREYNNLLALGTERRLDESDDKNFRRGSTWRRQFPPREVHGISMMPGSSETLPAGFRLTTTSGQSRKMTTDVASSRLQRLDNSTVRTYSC
inactive: nilotinib -0.046 | [1] 0.027 | dasatinib -0.064 | [2] -0.022 | [3] 0.01 | quisinostat -0.238 | tipifarnib -0.029 | [4] 0.017 | [5] 0.024 | [6] -0.089

PPIE (UniProt Q9UNP9)
inactive: nilotinib -0.027 | [1] 0.017 | dasatinib -0.017 | [2] -0.01 | [3] -0.016 | quisinostat -0.091 | tipifarnib -0.003 | [4] -0.018 | [5] 0.04 | [6] -0.034

PTMA (UniProt P06454)
Sequence of UniProt P06454 (P06454 whole entry, looked up): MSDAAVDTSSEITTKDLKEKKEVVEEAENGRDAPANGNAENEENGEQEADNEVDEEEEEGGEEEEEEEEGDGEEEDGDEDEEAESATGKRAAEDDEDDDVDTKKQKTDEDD
inactive: nilotinib 0.008 | [1] -0.046 | dasatinib 0.056 | [2] 0.019 | [3] -0.025 | quisinostat 0.047 | tipifarnib 0.045 | [4] 0.017 | [5] 0.032 | [6] -0.006

PTPN1 (UniProt P18031)
inactive: nilotinib -0.001 | [1] 0.019 | dasatinib -0.062 | [2] 0.007 | [3] 0.027 | quisinostat -0.051 | tipifarnib -0.032 | [4] 0.039 | [5] 0.026 | [6] 0.021

PSTPIP2 (UniProt Q9H939)
Sequence of UniProt Q9H939 (Q9H939 whole entry, looked up): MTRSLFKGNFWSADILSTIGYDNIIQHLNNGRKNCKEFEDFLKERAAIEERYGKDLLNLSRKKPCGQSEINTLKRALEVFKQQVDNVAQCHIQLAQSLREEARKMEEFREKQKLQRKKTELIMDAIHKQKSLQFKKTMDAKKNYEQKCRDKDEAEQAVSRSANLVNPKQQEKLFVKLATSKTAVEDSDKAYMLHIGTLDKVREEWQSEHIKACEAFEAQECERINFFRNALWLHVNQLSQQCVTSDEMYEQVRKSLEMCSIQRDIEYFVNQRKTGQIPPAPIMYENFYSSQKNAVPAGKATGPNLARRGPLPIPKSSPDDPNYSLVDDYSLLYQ
inactive: nilotinib 0.029 | [1] 0.016 | dasatinib -0.056 | [2] 0.028 | [3] 0.023 | quisinostat -0.037 | tipifarnib -0.008 | [4] 0.008 | [5] -0.007 | [6] 0.007

PLEKHA5 isoform 6 (UniProt Q9HAU0)
inactive: nilotinib -0.052 | [1] 0.032 | dasatinib 0.006 | [2] -0.005 | [3] 0.021 | quisinostat -0.011 | tipifarnib 0.009 | [4] 0.011 | [5] -0.008 | [6] -0.003

PCF11 (UniProt O94913)
inactive: nilotinib -0.003 | [1] -0.001 | dasatinib -0.042 | [2] 0.023 | [3] -0.017 | quisinostat -0.004 | tipifarnib -0.029 | [4] 0.019 | [5] -0.013 | [6] -0.012

PXMP4 (UniProt Q9Y6I8)
Sequence of UniProt Q9Y6I8 (Q9Y6I8 whole entry, looked up): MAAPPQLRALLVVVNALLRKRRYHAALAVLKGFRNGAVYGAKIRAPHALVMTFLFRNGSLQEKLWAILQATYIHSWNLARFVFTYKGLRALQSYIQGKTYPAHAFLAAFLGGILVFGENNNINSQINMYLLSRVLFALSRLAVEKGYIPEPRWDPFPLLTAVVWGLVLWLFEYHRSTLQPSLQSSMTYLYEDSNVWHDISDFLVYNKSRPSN
inactive: nilotinib -0.011 | [1] 0.014 | dasatinib 0.078 | [2] 0.013 | [3] -0.092 | quisinostat -0.146 | [4] 0.018 | [5] -0.018 | [6] -0.215
active: tipifarnib 0.846

PPP1R8 (UniProt Q12972)
inactive: nilotinib 0.004 | [1] -0.011 | dasatinib 0.03 | [2] 0.034 | [3] 0.025 | quisinostat -0.023 | tipifarnib 0.013 | [4] -0.007 | [5] 0.01 | [6] -0.024

POLA1 (UniProt P09884)
inactive: nilotinib -0.022 | [1] -0.01 | dasatinib 0.011 | [2] 0.017 | [3] 0.009 | quisinostat -0.028 | tipifarnib -0.001 | [4] 0.029 | [5] 0.001 | [6] 0.008

PKN1 isoform 2 (UniProt Q16512)
Sequence of UniProt Q16512 (Q16512 whole entry, looked up): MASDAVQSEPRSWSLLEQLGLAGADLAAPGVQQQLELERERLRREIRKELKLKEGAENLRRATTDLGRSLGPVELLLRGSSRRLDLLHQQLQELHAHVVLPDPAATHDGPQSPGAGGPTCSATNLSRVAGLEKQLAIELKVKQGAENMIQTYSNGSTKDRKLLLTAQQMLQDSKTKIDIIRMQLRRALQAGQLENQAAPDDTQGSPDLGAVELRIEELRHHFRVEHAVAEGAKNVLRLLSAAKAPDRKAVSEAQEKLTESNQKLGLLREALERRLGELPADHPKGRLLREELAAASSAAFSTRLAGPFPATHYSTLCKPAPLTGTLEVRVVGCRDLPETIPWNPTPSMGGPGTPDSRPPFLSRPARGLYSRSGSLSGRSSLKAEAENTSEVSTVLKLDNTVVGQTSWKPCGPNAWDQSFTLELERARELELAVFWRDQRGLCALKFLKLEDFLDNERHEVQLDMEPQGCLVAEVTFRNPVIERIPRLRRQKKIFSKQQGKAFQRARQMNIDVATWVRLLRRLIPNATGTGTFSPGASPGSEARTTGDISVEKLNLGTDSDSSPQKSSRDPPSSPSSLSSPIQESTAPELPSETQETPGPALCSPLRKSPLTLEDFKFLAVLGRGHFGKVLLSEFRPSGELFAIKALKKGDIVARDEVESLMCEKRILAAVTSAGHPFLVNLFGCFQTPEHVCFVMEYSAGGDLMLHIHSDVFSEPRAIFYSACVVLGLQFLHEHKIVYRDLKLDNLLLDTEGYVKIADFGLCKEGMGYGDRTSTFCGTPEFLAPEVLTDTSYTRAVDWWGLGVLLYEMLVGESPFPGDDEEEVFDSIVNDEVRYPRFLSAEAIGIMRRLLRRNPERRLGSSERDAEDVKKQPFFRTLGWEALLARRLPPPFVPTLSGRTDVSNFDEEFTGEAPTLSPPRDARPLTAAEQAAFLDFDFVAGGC
inactive: nilotinib -0.014 | [1] -0.098 | dasatinib -0.14 | [2] -0.002 | [3] 0 | quisinostat 0.102 | tipifarnib 0.009 | [4] -0.128 | [5] -0.054 | [6] -0.004

PPIL2 (UniProt Q13356)
inactive: nilotinib -0.032 | [1] 0.014 | dasatinib 0.064 | [2] 0.008 | [3] -0.004 | quisinostat -0.063 | tipifarnib -0.038 | [4] 0.018 | [5] -0.063 | [6] 0.011

PSMB9 (UniProt P28065)
Sequence of UniProt P28065 (P28065 whole entry, looked up): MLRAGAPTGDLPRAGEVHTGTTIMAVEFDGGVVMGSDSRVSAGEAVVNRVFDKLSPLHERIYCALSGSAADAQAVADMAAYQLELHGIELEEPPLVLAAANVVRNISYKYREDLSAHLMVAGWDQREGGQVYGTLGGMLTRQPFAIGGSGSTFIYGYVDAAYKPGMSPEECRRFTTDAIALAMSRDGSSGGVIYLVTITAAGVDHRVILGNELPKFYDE
inactive: nilotinib 0.019 | [1] 0.092 | dasatinib -0.031 | [2] -0.098 | [3] -0.033 | quisinostat -0.213 | tipifarnib 0.024 | [4] 0.027 | [5] 0.034 | [6] -0.076

PRKCSH (UniProt P14314)
inactive: nilotinib 0.01 | [1] 0.016 | dasatinib 0.037 | [2] 0.041 | [3] -0.003 | quisinostat 0.088 | tipifarnib 0.008 | [4] -0.006 | [5] -0.004 | [6] 0.036

POMP (UniProt Q9Y244)
inactive: nilotinib 0.021 | [1] 0.057 | dasatinib 0.048 | [3] 0 | quisinostat -0.054 | tipifarnib -0.046 | [4] -0.007 | [5] 0.039 | [6] -0.002
active: [2] 0.301

PRPF6 (UniProt O94906)
inactive: nilotinib -0.001 | [1] 0.021 | dasatinib -0.036 | [2] -0.005 | [3] 0.026 | quisinostat -0.067 | tipifarnib 0.008 | [4] 0.044 | [5] 0.022 | [6] -0.019

POLR2B (UniProt P30876)
inactive: nilotinib -0.027 | [1] 0.01 | dasatinib -0.065 | [2] 0.004 | [3] 0.003 | quisinostat -0.057 | tipifarnib -0.012 | [4] 0.027 | [5] -0.004 | [6] -0.03

PTPN7 isoform 3 (UniProt P35236)
inactive: nilotinib -0.03 | [1] 0.017 | dasatinib -0.088 | [2] -0.021 | [3] 0.064 | quisinostat 0.008 | tipifarnib 0.054 | [4] -0.006 | [5] -0.015 | [6] -0.043

PIP4P2 (UniProt Q8N4L2)
active: nilotinib 0.287
inactive: [1] -0.073 | dasatinib -0.171 | [2] -0.015 | [3] -0.048 | quisinostat 0.035 | tipifarnib -0.148 | [4] -0.016 | [5] 0.121 | [6] -0.007

PDPK1 (UniProt O15530)
active: [4] 0.619
inactive: nilotinib -0.093 | [1] 0.314 | dasatinib -0.014 | [2] -0.093 | [3] 0 | quisinostat -0.094 | tipifarnib -0.011 | [5] 0.019 | [6] -0.059

PTS (UniProt Q03393)
inactive: nilotinib 0.172 | [1] 0.024 | dasatinib 0 | [2] -0.018 | [3] 0.082 | quisinostat -0.083 | tipifarnib 0.112 | [4] 0.126 | [5] 0.006 | [6] -0.077

PI4K2B (UniProt Q8TCG2)
active: [5] 0.689
inactive: nilotinib -0.037 | [1] 0.021 | dasatinib -0.021 | [2] 0.069 | [3] 0.092 | quisinostat 0.063 | tipifarnib -0.036 | [4] 0.076 | [6] 0.009

PHOSPHO2 (UniProt Q8TCD6)
Sequence of UniProt Q8TCD6 (Q8TCD6 whole entry, looked up): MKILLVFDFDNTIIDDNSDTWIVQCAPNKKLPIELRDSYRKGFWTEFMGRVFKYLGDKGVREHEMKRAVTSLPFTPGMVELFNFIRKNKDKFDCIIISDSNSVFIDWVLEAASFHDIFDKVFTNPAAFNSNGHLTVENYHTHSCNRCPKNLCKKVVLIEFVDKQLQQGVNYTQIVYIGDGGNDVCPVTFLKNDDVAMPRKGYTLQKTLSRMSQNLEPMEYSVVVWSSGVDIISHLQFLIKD
inactive: nilotinib 0.003 | [1] -0.013 | dasatinib 0.024 | [2] 0.038 | [3] -0.033 | quisinostat 0.03 | tipifarnib 0.068 | [4] -0.036 | [5] -0.004 | [6] 0.013

PPME1 isoform 4 (UniProt Q9Y570)
inactive: nilotinib 0.01 | [1] -0.053 | dasatinib -0.008 | [2] -0.025 | [3] -0.003 | quisinostat 0.018 | tipifarnib 0.01 | [4] -0.03 | [5] -0.016 | [6] 0.041

PDCD6IP (UniProt Q8WUM4)
Sequence of UniProt Q8WUM4 (Q8WUM4 whole entry, looked up): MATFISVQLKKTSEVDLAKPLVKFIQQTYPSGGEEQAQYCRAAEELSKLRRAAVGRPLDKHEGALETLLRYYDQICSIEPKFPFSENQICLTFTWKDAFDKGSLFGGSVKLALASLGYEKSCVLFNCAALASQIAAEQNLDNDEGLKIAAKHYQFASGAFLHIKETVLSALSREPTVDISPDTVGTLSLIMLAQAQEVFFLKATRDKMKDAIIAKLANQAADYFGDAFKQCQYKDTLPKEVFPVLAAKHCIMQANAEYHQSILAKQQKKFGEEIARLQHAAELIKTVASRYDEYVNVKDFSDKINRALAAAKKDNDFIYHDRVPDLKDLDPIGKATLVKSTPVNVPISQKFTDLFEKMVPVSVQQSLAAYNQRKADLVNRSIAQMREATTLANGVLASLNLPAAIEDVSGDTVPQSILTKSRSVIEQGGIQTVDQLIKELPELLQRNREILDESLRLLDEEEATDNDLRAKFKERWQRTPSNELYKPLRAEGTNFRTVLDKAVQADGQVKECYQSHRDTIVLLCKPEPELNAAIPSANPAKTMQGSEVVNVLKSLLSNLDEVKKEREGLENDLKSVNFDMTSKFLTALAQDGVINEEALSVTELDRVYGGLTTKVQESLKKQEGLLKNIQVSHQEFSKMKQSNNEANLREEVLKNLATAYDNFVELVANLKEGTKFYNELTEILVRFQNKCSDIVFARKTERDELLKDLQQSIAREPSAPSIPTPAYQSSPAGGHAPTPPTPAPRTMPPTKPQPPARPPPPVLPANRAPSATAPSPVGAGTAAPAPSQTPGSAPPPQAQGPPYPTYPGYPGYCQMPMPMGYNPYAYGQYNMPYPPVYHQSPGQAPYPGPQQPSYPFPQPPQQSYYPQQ
inactive: nilotinib 0.059 | [1] -0.045 | dasatinib -0.023 | [2] -0.006 | [3] 0.049 | quisinostat 0.001 | tipifarnib 0.06 | [4] 0 | [5] -0.058 | [6] -0.032

PIK3R2 (UniProt O00459)
Sequence of UniProt O00459 (O00459 whole entry, looked up): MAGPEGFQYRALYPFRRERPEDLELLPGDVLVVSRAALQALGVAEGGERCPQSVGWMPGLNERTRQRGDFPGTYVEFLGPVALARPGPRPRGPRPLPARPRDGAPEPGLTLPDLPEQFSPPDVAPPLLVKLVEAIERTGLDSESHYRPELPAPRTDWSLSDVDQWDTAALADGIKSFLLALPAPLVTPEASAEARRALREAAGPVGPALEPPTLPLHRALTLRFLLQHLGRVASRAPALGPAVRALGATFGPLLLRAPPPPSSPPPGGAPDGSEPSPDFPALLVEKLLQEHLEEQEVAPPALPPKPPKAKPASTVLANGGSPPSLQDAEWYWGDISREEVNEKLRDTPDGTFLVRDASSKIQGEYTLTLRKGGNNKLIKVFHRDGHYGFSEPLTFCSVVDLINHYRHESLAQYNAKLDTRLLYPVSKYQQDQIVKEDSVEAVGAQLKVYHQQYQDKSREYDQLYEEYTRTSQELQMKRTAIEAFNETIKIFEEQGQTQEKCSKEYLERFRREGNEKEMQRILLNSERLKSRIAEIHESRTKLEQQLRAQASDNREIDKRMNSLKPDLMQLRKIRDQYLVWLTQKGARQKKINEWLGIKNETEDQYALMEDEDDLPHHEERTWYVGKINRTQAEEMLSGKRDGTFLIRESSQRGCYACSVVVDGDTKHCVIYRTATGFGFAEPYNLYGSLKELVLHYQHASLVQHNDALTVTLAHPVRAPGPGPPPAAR
inactive: nilotinib 0.007 | [1] -0.006 | dasatinib -0.023 | [2] 0.003 | [3] -0.008 | quisinostat -0.04 | tipifarnib -0.001 | [4] 0.031 | [5] 0.017 | [6] 0.263

PCBP3 (UniProt P57721)
inactive: nilotinib 0.015 | [1] -0.022 | dasatinib -0.005 | [2] 0.018 | [3] -0.025 | quisinostat -0.004 | tipifarnib 0 | [4] -0.023 | [5] -0.014 | [6] 0.012

From the supplement of paper PMC10849652
